An excerpt weighted towards active compounds, which were near 6.3% of everything screened.
MPTP inh: mitochondrial permeability transition pore inhibitors, primary screen, biochemical, isolated mouse mitochondria, absorbance | inhibition, % at 10 µM | Ca2+ swelling absorbance, 30 min | 360,000 tested, 1.4% active;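 active means inhibition of 50% or more, scaled per plate between neutral and stimulator controls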;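 further: 0% = DMSO wells given calcium and 100% = 1 mM EGTA wells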
tim23-1 inh: growth inhibitors of tim23-1 mutant yeast, primary screen, luminescence, uHTS. S. cerevisiae tim23-1 growth, BacTiter-Glo luminescence, 24 h. inhibition, % at 20 µM. 330,000 tested, 1.3% active;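 active means growth inhibition of the mutant yeast at or above 50%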;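 further: temperature-sensitive mutant grown at 25 °C; plate controls were DMSO-treated mutant yeast for no effect and medium wells lacking yeast for full effect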
Mdm2-MdmX inh: inhibitors of human Mdm2-MdmX association, primary screen, cell-based, luminescence, split luciferase, SaOS-2, uHTS. Protein Mdm4 (Homo sapiens) + E3 ubiquitin-protein ligase Mdm2 (Homo sapiens), …. SaOS-2 split-luciferase Mdm2/MdmX complementation. inhibition, % at 8 µM. 330,000 tested, 3% active. AID 485346, 2010;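 active means inhibition of at least 50% at 8 µM in the primary screen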
Target sequence (O15151 whole entry, looked up): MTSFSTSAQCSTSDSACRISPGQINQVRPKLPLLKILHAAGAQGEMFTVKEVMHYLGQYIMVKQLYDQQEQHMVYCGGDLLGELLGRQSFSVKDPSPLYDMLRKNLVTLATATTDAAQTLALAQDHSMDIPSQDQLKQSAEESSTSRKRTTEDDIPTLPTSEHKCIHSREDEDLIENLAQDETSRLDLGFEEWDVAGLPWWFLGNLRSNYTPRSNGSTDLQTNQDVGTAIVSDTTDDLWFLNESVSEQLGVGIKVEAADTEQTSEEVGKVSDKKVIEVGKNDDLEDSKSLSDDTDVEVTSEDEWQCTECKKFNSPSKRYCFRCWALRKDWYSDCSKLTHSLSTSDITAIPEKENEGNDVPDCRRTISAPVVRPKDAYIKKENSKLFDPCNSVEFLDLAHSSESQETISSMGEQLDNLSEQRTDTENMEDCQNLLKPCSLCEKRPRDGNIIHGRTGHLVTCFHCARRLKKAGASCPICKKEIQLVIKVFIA
Target sequence (Q00987 whole entry, looked up): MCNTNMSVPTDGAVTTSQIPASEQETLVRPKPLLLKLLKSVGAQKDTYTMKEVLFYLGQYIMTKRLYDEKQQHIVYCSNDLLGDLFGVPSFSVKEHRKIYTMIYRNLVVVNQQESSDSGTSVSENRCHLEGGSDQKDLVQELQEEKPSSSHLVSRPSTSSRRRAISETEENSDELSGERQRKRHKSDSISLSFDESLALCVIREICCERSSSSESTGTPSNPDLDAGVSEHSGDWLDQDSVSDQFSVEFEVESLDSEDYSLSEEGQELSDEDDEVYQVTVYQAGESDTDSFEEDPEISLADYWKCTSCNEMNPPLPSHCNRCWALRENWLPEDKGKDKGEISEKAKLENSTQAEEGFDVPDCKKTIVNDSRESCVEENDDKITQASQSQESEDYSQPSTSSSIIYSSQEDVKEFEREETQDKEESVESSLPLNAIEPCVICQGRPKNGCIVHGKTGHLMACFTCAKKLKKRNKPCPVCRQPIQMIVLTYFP
tim10-1 inh: growth inhibitors of tim10-1 mutant yeast, primary screen, luminescence, uHTS; 330,000 tested, 2.2% active; inhibition, % at 20 µM; S. cerevisiae tim10-1 ts strain growth, BacTiter-Glo, 24 h;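 active means inhibition of at least 40%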;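 further: mutant grown at 25 °C; 0% = DMSO wells with yeast and 100% = wells holding no yeast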
TIM10 inh: growth inhibitors of isogenic TIM10 control yeast, primary screen, counter-screen for tim10-1 yeast inhibitor project, luminescence, uHTS. S. cerevisiae TIM10 strain growth, BacTiter-Glo luminescence, 24 h. inhibition, % at 10 µM. 330,000 tested, 1.4% active. AID 463195, 2010;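 active means inhibition of 40% or more at the single tested concentration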;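 further: wild-type TIM10 isogenic control strain grown at permissive 25 °C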
tim23-1 conf: tim23-1 mutant yeast growth inhibitors, confirmation, luminescence, single concentration | shares compounds with tim23-1 inh | S. cerevisiae tim23-1 growth, BacTiter-Glo luminescence, 24 h | inhibition, % at 20 µM | 4,400 tested, 83% active;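 active means inhibition above about 39% in either of two replicate wells at 20 µM, limit read from the data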;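 further: temperature-sensitive tim23-1 mutant grown at 25 °C; 0% = DMSO wells with yeast and 100% = medium wells without yeast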
* marks the source's active call; other numbers are inactive results; . = not tested or not shown.

SMILES	MPTP inh	tim23-1 inh	Mdm2-MdmX inh	tim10-1 inh	TIM10 inh	tim23-1 conf
O=C(NCCC1CCCCN1S(=O)(=O)c1ccc(F)cc1)C(=O)Nc1ccccc1F (centres undefined)	3	15	6	17	11	.
O=C(Nc1cccnc1)C1Cc2c(-c3ccc4c(c3)OCO4)ccnc2O1 (centres undefined)	1	.	.	.	.	.
CC(C)(C)c1ccc(/C=C(\C#N)C(=O)Nc2ccccn2)cc1	6	55*	-13	29	38	61*
CCCC(=O)N1CCCC1(C)C(=O)Nc1cc(C)ccc1C (centres undefined)	0	.	.	.	.	.
O=C(Nc1ccn(CCCN2CCN(Cc3ccc(F)cc3)CC2)c(=O)n1)OCc1ccccc1	-1	.	.	.	.	.
CN(C)CCN1CCN(C2CN(Cc3cn(Cc4ccc(F)cc4)nn3)S(=O)(=O)C2)CC1 (centres undefined)	-1	.	.	.	.	.
O=C1NC(Cc2ccccc2)c2nc3cc(Cl)ccc3c(=O)n2-c2ncccc21 (centres undefined)	1	.	.	.	.	.
CCC(=O)OCC(=O)[C@@]1(OC(=O)CC)[C@@H](C)C[C@H]2[C@@H]3CCC4=CC(=O)C=C[C@]4(C)[C@@]3(Cl)[C@@H](O)C[C@@]21C	0	55*	2	35	24	40*
COC(=O)C[C@H]1C=C[C@H](NS(=O)(=O)c2cn(C)cn2)[C@@H](CO)O1	0	.	.	.	.	.
CC1(C(=O)NS(=O)(=O)C2CC2)CCN(C(=O)c2c(F)cccc2F)C1 (centres undefined)	-1	.	.	.	.	.
O=S(=O)(Nc1cccc(-c2nc3cccnc3s2)c1)c1ccc2c(c1)OCCO2	2	58*	-2	39	29	52*
CC(C)C[C@H](NC(=O)OC(C)(C)C)c1nnc(SCc2ccccc2)o1	5	42	0	34	15	.
O=C(NC1CCCC(C(F)(F)F)C1)c1ccc([N+](=O)[O-])o1 (centres undefined)	1	45	41	31	33	.
CCOC(=O)CN1C(=O)CC(c2ccc([N+](=O)[O-])cc2)C1=O (centres undefined)	4	66*	-20	34	21	66*
COc1ccc(NC(=O)Nc2ccccc2SC)cc1	2	17	-35	9	-3	.
C(=N\n1cnnc1)/c1cccc2ccccc12	0	-11	12	11	11	.
Cc1ccc(S(=O)(=O)N(CC(=O)Nc2cccc([N+](=O)[O-])c2)C2CCCCC2)cc1	3	35	-10	32	4	.
C/C(CCc1oc2c(Br)cc(Br)cc2c1-c1ccc(C)o1)=N\O	0	58*	14	32	36	29
O=C(N/N=C/c1coc2ccccc2c1=O)c1ccc(Cl)cc1	0	54*	20	25	21	43*
Cn1c(C=O)c(-c2ccc3c(c2)OCCO3)c2ccccc21	-1	53*	13	27	27	53*
CCCCC(=O)Nc1ccc(NC(=O)c2cccs2)cn1	0	51*	11	-16	-11	43*
CN(C)C(=O)N1CCc2ccc([N+](=O)[O-])cc21	0	.	.	.	.	.
CCc1ccc(NC(=O)Nc2ccsc2C(=O)OC)cc1	1	56*	12	31	12	57*
O=C(Cn1cnc2ccccc2c1=O)c1ccc2ccccc2c1	-4	-5	-64	-1	8	.
COc1ccc(OC)c(NC(=O)c2csc(Cl)c2OC)c1	1	59*	21	23	26	44*
SMILES	MPTP inh	tim23-1 inh	Mdm2-MdmX inh	tim10-1 inh	TIM10 inh	tim23-1 conf
CCc1ccc(C2NC(=O)c3ccccc3O2)cc1 (centres undefined)	-1	52*	11	9	10	29
COc1ccc(-c2cc(C(=O)N3CCN(c4ccccc4)CC3)c3ccccc3n2)cc1	2	29	37	30	22	.
Cc1ccc(NC(=O)Nc2c(C)n(C)n(-c3ccccc3)c2=O)cc1	0	94*	8	-4	7	15
c1ccc2[nH]c(-c3ccc4c(c3)OCO4)nc2c1	2	77*	-84	26	13	59*
CC(O)(c1ccccc1)c1nc(-c2ccncc2)cs1 (centres undefined)	1	.	.	.	.	.
COCCNC(=O)C1CCCN(C(=O)c2ccc3c(c2)C(C)(C)CCC3(C)C)CC1 (centres undefined)	0	.	.	.	.	.
O=C(N/N=C/c1cccs1)c1cc(-c2cccc3ccccc23)n[nH]1	6	51*	18	-40	-5	48*
S=C1CCC(c2ccc(Cl)cc2)=NN1c1ccccc1	1	50*	13	34	37	34
CCOP(=O)(OCC)C(Nc1ccccc1)c1cc(OC)ccc1OC (centres undefined)	0	52*	-8	17	17	26
CC1=C(C(=O)N(C)C)CC(CC(=O)NC(c2ccccc2)c2ccccc2)C(=O)N1Cc1ccc(F)cc1 (centres undefined)	0	.	.	.	.	.
COc1ccc(NC(=O)c2cccs2)cn1	1	52*	18	16	19	48*
Cc1nc2c(n1C1CCCCC1)C(=O)c1ccccc1C2=O	3	51*	36	34	25	40*
Cc1ccc(CN2CCN(/N=C/c3cc(Br)cc(Br)c3O)CC2)cc1	7	59*	2	25	12	59*
O=S(=O)(Nc1ccc(O)c2ccccc12)c1cccs1	0	57*	49	12	29	44*
COCCn1c(SCC(=O)Nc2cccc(C)c2)nnc1C(C)C	1	50*	12	8	12	16
Oc1ccc(C2C[C@H]3CC[C@@H]2C3)cc1O (some centres undefined)	0	52*	-25	17	26	25
O=C(Nc1ccc(N2CCN(C(=O)c3cccs3)CC2)cc1)c1ccc(Br)o1	-1	55*	8	29	32	54*
Cn1nc(CC(=O)NC2CCCCCCCCCCC2)c2ccccc2c1=O	2	8	28	14	0	.
C/C(=N\Nc1ccc([N+](=O)[O-])cc1)c1ccc(C#N)cc1	28	-28	-2	-6	-13	.
Nc1[nH]c(C(=O)c2ccccc2)c(-c2ccccc2C(F)(F)F)c1C(=O)NCc1ccc(F)cc1	3	.	.	.	.	.
CCOc1ccc(N(CC(=O)Nc2ccc(C)c(C)c2)S(=O)(=O)c2c(C)noc2C)cc1	3	39	4	10	2	.
Cc1ccc(CN2CCN(C(=O)/C=C/[C@H]3O[C@@H](n4cc(C)c(=O)[nH]c4=O)C[C@@H]3O)CC2)cc1	1	.	.	.	.	.
CCCC[C@@H]1CNCCN1CCc1cc(C(F)(F)F)cc(C(F)(F)F)c1	1	-4	9	10	-2	.
Cc1ccc(-c2nc3c(Cl)cc(Cl)cc3c(=O)n2O)cc1	6	54*	33	9	1	53*
c1ccc2[nH]c(CSc3nc4ccccc4o3)nc2c1	5	54*	-8	-40	13	55*
Cc1cc(-c2ccc(Cl)cc2)c2cnn(C(C)C)c2n1	-1	36	23	35	-4	.
COc1ccc(Nc2ccc([N+](=O)[O-])cn2)cc1	0	19	-50	4	-4	.

Screening results (PubChem)
